Some test systems named below: BT-549 breast; MDA-MB-435 melanoma; SW-620 colon; MCF7 breast; HCT-116 colon; HCC-2998 colon; KM12 colon.
Common to all, as to experiment: NCI-60 one-dose screen, 48 h (100 = growth as untreated, 0 = no growth, -100 = all killed)
Conditions in all cases: 10 µM unless noted

SMILES strings stand for the structures. Compounds without any hit were thinned out: in the full panel of roughly 83,000, 20% have a hit.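 The endpoint reported here, percent growth, reads 100 for growth as untreated, 0 for no net growth and -100 for all cells dead.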 Values without a mark were called inactive. Activity calls are given as the source filed them. How the source made its calls: active means growth percent below 10; inactive means the rest.

As for `CN(C)CCCn1c2c(c3cc(-c4cccc(S(N)(=O)=O)c4)ccc3c1=O)C(=O)c1ccccc1-2`, the growth with BT-549 breast was 76.1%; in the test on MDA-MB-435 melanoma it was 80.3%; in the test on SW-620 colon it was 36.8%; in the test on MCF7 breast, 27.7%; in the test with HCT-116 colon, -82.6% (active); with HCC-2998 colon it was 77.2%. For the same compound, the growth in the test on KM12 colon is 65.5%.
With `Nc1c(C(=O)Nc2ccccc2Cl)sc2nc3c(cc12)CN(Cc1ccccc1)CC3`, the growth in the test with BT-549 breast is 93.8%; in the test with MDA-MB-435 melanoma, 107%; in the test with SW-620 colon, 94.1%; in the test on MCF7 breast, 92.9%; with HCT-116 colon, 103%; with HCC-2998 colon, 96.5%. Also, the growth with KM12 colon is 96.1%.
`CC(=O)Nc1c(C(=O)Nc2ccccc2)sc2nc3c(cc12)C(OC(C)=O)CCC3` (configuration not stated): the growth in the test on BT-549 breast was 83.6%; in the test on MDA-MB-435 melanoma, 35.3%; in the test with SW-620 colon it was 97.4%; in the test on MCF7 breast, 97.6%; in the test on HCT-116 colon, 104%; with HCC-2998 colon, 68.7%. For the same compound, the growth in the test with KM12 colon was 80.2%.
With `Cc1nc2sc(C(=O)Nc3ccccc3Cl)c(N)c2cc1C(C)O` (configuration not stated), the growth was 78.8% in the test on BT-549 breast; 5.06% (active) in the test with MDA-MB-435 melanoma; 57.6% in the test on SW-620 colon; 48.6% in the test with MCF7 breast; 67.8% with HCT-116 colon; 84.5% in the test with HCC-2998 colon. The growth in the test with KM12 colon is 56.1%.
Take `O=C1CC(c2ccc(O)c(O)c2)Oc2cc(O)c([C@@H]3O[C@H](CO)[C@@H](O)[C@H](O)[C@H]3O)c(O)c21` (some centres not stated): the growth was 102% in the test on BT-549 breast; 105% in the test with MDA-MB-435 melanoma; 98.4% in the test on SW-620 colon; 108% with MCF7 breast; 93.9% with HCT-116 colon; 108% in the test with HCC-2998 colon. Besides, the growth in the test on KM12 colon was 109%.
`O=C1CCC23OC(C(O)c4ccccc4N12)C1C(Br)=NOC13` (configuration not stated): the growth was 102% in the test with BT-549 breast; 96.2% with MDA-MB-435 melanoma; 107% in the test on SW-620 colon; 96.5% in the test with MCF7 breast; 94.6% in the test with HCT-116 colon; 100% in the test on HCC-2998 colon. Also, the growth in the test on KM12 colon was 103%.
In the case of `CSc1nc(-c2ccco2)c2c(N)[nH]nc2n1`, the growth in the test on BT-549 breast was 102%; with MDA-MB-435 melanoma, 115%; with SW-620 colon, 111%; in the test on MCF7 breast it was 94.2%; in the test with HCT-116 colon, 84.1%; with HCC-2998 colon, 111%. In the test on KM12 colon, the growth was 44.1%.
On to `C#Cc1ccccc1NC(=O)c1sc2nc3c(cc2c1N)CCCCC3`, for which the growth with BT-549 breast was 96.4%; in the test on MDA-MB-435 melanoma, 95.1%; in the test on SW-620 colon, 102%; with MCF7 breast, 81.5%; with HCT-116 colon, 109%; in the test on HCC-2998 colon, 105%. Besides, the growth in the test on KM12 colon was 102%.
As for `CC(=O)OCC1OC(OC2C(COC(C)=O)OC(OCCC[S-])C(OC(C)=O)C2OC(C)=O)C(OC(C)=O)C(OC(C)=O)C1OC(C)=O.[Au+].c1ccc(CN2[CH-]N(Cc3ccccc3)C(c3ccccc3)=C2c2ccccc2)cc1` (configuration not stated), the growth with BT-549 breast is 25.3%; with MDA-MB-435 melanoma, 18.9%; in the test on SW-620 colon it was 18.5%; in the test with MCF7 breast, 7.42% (active); in the test with HCT-116 colon, 9.17% (active); in the test with HCC-2998 colon, 45.2%. The growth in the test on KM12 colon was 26.7%.
For `Nc1c(C(=O)Nc2cccc3ccccc23)sc2nc3c(cc12)COCC3`, the growth in the test with BT-549 breast is 51.3%; in the test on MDA-MB-435 melanoma it was -1.93% (active); in the test with SW-620 colon it was 24.9%; in the test with MCF7 breast it was 18.7%; with HCT-116 colon it was 26.3%; with HCC-2998 colon, 85.5%. In the test on KM12 colon, the growth was 40.7%.
Regarding `C=C(C)[C@@H]1CC[C@]2(C(=O)O)CC[C@]3(C)[C@H](CC[C@@H]4[C@@]5(C)C[C@@H](CC#Cc6ccccc6C)C(=O)C(C)(C)[C@@H]5CC[C@]43C)[C@@H]12`, the growth in the test on BT-549 breast is 43.4%; in the test with MDA-MB-435 melanoma it was 55.5%; in the test with SW-620 colon, 25.7%; with MCF7 breast, 15.3%; with HCT-116 colon, 12.5%; in the test on HCC-2998 colon, 31.7%. Further, in the test on KM12 colon, the growth was 20.3%.
For `COc1ccc(/C=C/C(=O)Nc2ncnc3nc[nH]c23)cc1`, the growth was 103% in the test with BT-549 breast; 91.1% in the test on MDA-MB-435 melanoma; 110% in the test with SW-620 colon; 78.9% in the test with MCF7 breast; 101% in the test on HCT-116 colon; 111% in the test with HCC-2998 colon. The growth in the test with KM12 colon is 95.8%.
As for `Oc1ccccc1-c1nc2c3ccccc3c3ccccc3c2o1`, the growth in the test with BT-549 breast is 103%; in the test on MDA-MB-435 melanoma, 99.3%; with SW-620 colon it was 68.4%; in the test with MCF7 breast it was 62.4%; in the test on HCT-116 colon, 80.7%; in the test with HCC-2998 colon, 103%. Further, the growth in the test on KM12 colon was 93.3%.
Take `CCOC(=O)C(=Cc1c(-c2ccccc2)[nH]c2ccccc12)C(=O)OCC`: the growth with BT-549 breast was 67.1%; with MDA-MB-435 melanoma, 14.5%; in the test on SW-620 colon, 53.5%; in the test with MCF7 breast, 41.6%; with HCT-116 colon, 41%; in the test on HCC-2998 colon, 80.7%. Also, the growth in the test on KM12 colon is 24.1%.
Turning to `CCN(CC)CC#CCOC(=O)[C@]1(C)CCC[C@]2(C)[C@H]3C[C@H]4C(C(C)C)=C[C@]3(CC[C@H]21)[C@@H]1C(=O)CCC(=O)[C@@H]14`, the growth was 63.7% with BT-549 breast; 74% with MDA-MB-435 melanoma; 55.1% with SW-620 colon; 25.1% in the test on MCF7 breast; 35.8% in the test on HCT-116 colon; 75% in the test on HCC-2998 colon. The growth in the test with KM12 colon was 51.9%.
For the compound `CCCCn1c(=O)c(/C=C/C(=O)/C=C/c2ccc(OC)cc2)cc2cc(Cl)ccc21`, the growth in the test with BT-549 breast was 89.4%; in the test with MDA-MB-435 melanoma, 95.6%; in the test with SW-620 colon, 18.3%; with MCF7 breast it was 34.4%; with HCT-116 colon, -67.1% (active); in the test with HCC-2998 colon, 90.7%. In addition, in the test on KM12 colon, the growth was 25.9%.

These data come from PubChem BioAssay (NCI).
